According to PubChem BioAssay (NCI):
About 79,000 compounds went through this panel and 15% of them were active in at least one assay; those are over-represented in the sample as a whole. Rule as the data show it: active = growth inhibition above about 70%; inactive = the rest.

Experiments:
[1] = NCI Yeast Anticancer Drug Screen. Data for the rad50 strain (AID 155);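 also: 0% = growth of vehicle-only cultures of the same strain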; conditions: S. cerevisiae rad50 strain growth inhibition; at 50.0 µM; stronger effect = higher value
Summary of the method: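 Vehicle-treated cultures provide the reference for the growth inhibition reported for compound-exposed, repair-deficient yeast.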

[2] = NCI Yeast Anticancer Drug Screen. Data for the mec2-1 strain (AID 157); conditions: S. cerevisiae mec2-1 strain, at 50.0 µM, stronger effect = higher value
Summary of the method: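 Vehicle-treated cultures served as reference for growth inhibition of compound-exposed mec2-1 yeast.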

[3] = NCI Yeast Anticancer Drug Screen. Data for the sgs1 mgt1 strain (AID 161);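 also: 0% = growth of cultures given vehicle only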; conditions: S. cerevisiae sgs1 mgt1 strain, at 50.0 µM, stronger effect = higher value
Summary of the method: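 Genetically altered yeast, compound exposure, growth inhibition relative to vehicle.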

[4] = NCI Yeast Anticancer Drug Screen. Data for the cln2 rad14 strain (AID 165);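 also: 0% = growth equal to vehicle treated cultures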; conditions: S. cerevisiae cln2 rad14 strain, at 50.0 µM, stronger effect = higher value
Summary of the method: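 Each compound was tested on cln2 rad14 yeast. Inhibition of growth was calculated against vehicle-exposed controls.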

[5] = NCI Yeast Anticancer Drug Screen. Data for the bub3 strain (AID 167); conditions: S. cerevisiae bub3 mutant strain, at 50.0 µM, stronger effect = higher value
Summary of the method: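 Mutant yeast screening strain plus compound; vehicle-treated cultures serve as the 0% inhibition reference.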

[6] = NCI Yeast Anticancer Drug Screen. Data for the mlh1 rad18 strain (AID 175); conditions: S. cerevisiae mlh1 rad18 strain growth inhibition; at 50.0 µM; stronger effect = higher value
Summary of the method: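 Vehicle-treated cultures served as the reference for growth inhibition in a yeast strain carrying DNA damage repair alterations exposed to each compound.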

Measured: growth inhibition

CC(C)[Si]1(C(C)C)OCC2OC(n3c(C(=O)c4ccccc4)cc(=O)[nH]c3=O)CC2O[Si](C(C)C)(C(C)C)O1 (stereo not given)
inactive: [1] -2.2% | [2] 5.7% | [3] 17.5% | [4] 24.4% | [5] 17.9% | [6] 6.35%

COc1cc2c(c([N+](=O)[O-])c1)NC(=O)C(c1ccccc1)S2 (stereo not given)
inactive: [1] -15.9% | [2] -12.3% | [3] -3.45% | [4] 23.1% | [5] 15.9% | [6] -3.95%

COc1ccc(N2C(=O)/C(=C\c3ccc(N(CCC#N)CCC#N)cc3)N=C2COc2ccccc2)cc1
inactive: [1] 0.8% | [2] -2.2% | [3] 4.45% | [4] 8.7% | [5] -1.35% | [6] 1.3%

O=C1NC(=O)C2C1C1C=C3c4ccccc4N(c4ccccc4)C32[C@H]2C(=O)NC(=O)[C@@H]12 (stereo not given in full)
inactive: [1] -3.4% | [2] -13.2% | [3] 7.15% | [4] 24.9% | [5] 17.4% | [6] -4.9%

CN(C)NC1=C([N+](=O)[O-])C=NN(c2ccccc2)C1
inactive: [1] 15% | [2] -1.15% | [3] 13.4% | [4] 19.4% | [5] 22.1% | [6] 51.6%

C=CCCCCCCCC(O)C1C[C@H](O)C(CCCCC)O1 (stereo not given in full)
inactive: [1] -0.8% | [2] -16.9% | [3] 9.25% | [4] 1.15% | [5] -17.2% | [6] -5%

C/C=C/C(=O)Nc1cc(C(F)(F)F)ccc1Cl
inactive: [1] 26.6% | [2] -2.3% | [3] -44.5% | [4] 10.8% | [5] 1.4% | [6] 9.15%

CCOC(=O)CCCCCSc1n[nH]c(=O)[nH]c1=O
inactive: [1] -7.5% | [2] -11% | [3] -21.9% | [4] 5.75% | [5] 6.15% | [6] -4.2%

CC[C@H](O)[C@H](C)C=C1SCCCS1
inactive: [1] -14.3% | [2] -42.2% | [3] 19.9% | [4] 25.1% | [5] -43.8% | [6] -43.6%

CCOC(=O)CNc1nnnn1C1OC(CO)C(O)C1O (stereo not given)
inactive: [1] -2.05% | [2] -13.1% | [3] -11.4% | [4] 11.7% | [5] -12% | [6] -19.6%

Cc1cc2c(cc1C)NC(=O)CC(c1ccccc1)=N2
inactive: [1] 18% | [2] -7.8% | [3] 4.15% | [4] 3.3% | [5] 28.9% | [6] 10.8%

Cc1ccc(NC(=O)C(c2ccccc2)c2ccccc2)cc1
inactive: [1] 0.15% | [2] 19.4% | [3] 3.8% | [4] -2.55% | [5] 20.2% | [6] 6.75%

C/C(=N\Nc1ccccc1Br)c1cccc(/C(C)=N/Nc2ccccc2Br)n1
inactive: [1] -21.6% | [2] -1.55% | [3] -6.1% | [4] -11.6% | [5] 2.75% | [6] 6.2%

S=c1nc[nH]c2nc(Cl)[nH]c12
inactive: [1] -5.45% | [2] -18.6% | [3] -21.6% | [4] -0.25% | [5] -26.6% | [6] 4%

O=S(Cc1cnc2ccccc2c1)c1nc2ccccc2nc1-c1cccs1 (stereo not given)
inactive: [1] -10.2% | [2] -28.8% | [3] -20.7% | [4] -11% | [5] -8.4% | [6] -11.7%

O=C(O)CNC(=O)NNc1ccccc1
inactive: [1] -4.75% | [2] -7.6% | [3] -11% | [4] 28.3% | [5] -10.3% | [6] -12.7%

COC(=O)c1ccccc1C1CN=NC12Cc1cccc(C)c1C2=O (stereo not given)
inactive: [1] 26.6% | [2] 20.2% | [3] 64.8% | [4] 43.1% | [5] 28.9% | [6] 52.6%

CC(=O)OCCn1c(Cc2ccc(Cl)cc2)nn(C(C)=O)c1=O
inactive: [1] 14.4% | [2] 5.95% | [3] 20.1% | [4] 6.7% | [5] -15.2% | [6] 15.3%

CCOC(=O)CC(=O)c1ccc(Cl)cc1
inactive: [1] 15.1% | [2] 12.9% | [3] 11.4% | [4] 6.95% | [5] -12.8% | [6] -7.65%

COC(=O)c1ccccc1NC(=O)N(c1ccccc1)c1ccccc1
inactive: [1] 1.35% | [2] -3.45% | [3] 14.4% | [4] -12.2% | [5] 17.8% | [6] -1.55%
